Data reported in PubChem BioAssay (EPA / NIEHS).
Inconclusive results are not listed. The source made the active and inactive calls. How the source made its calls, unless noted: active means hit-call score of the fitted dose curve at least 0.9, where 1 is the maximum; inconclusive means response in the unintended direction; inactive means score below 0.9.

Experiments:
[1] = Tanguay_ZF_120hpf_SNOU_legacy: (Legacy) Oregon State University Tanguay Lab 120 Hour Post-fertilization zebrafish Assay for Snout Malformation (AID 2283637)
How it was run: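 Tropical 5D wild-type zebrafish embryos, dechorionated with pronase at 4 hpf, were exposed singly from 6 hpf to 120 hpf statically at 28C in 0.64% DMSO. Snout malformation was scored present/absent by brightfield microscopy, fitted against DMSO.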

[2] = Tanguay_ZF_120hpf_JAW_legacy: (Legacy) Oregon State University Tanguay Lab 120 Hour Post-fertilization zebrafish Assay for Jaw Malformation (AID 2283638);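 on AC50: active means more embryos with jaw malformation than DMSO controls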
How it was run: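 Wild-type 5D embryos, chorion removed at 4 hpf, dosed singly from 6 hpf; 28C static, sealed, foil-covered, to 120 hpf. Endpoint: jaw defect yes/no (brightfield); mortality excludes scoring.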

[3] = Tanguay_ZF_120hpf_OTIC_legacy: (Legacy) Oregon State University Tanguay Lab 120 Hour Post-fertilization zebrafish Assay for Otic Vesicle Malformation (AID 2283639)
How it was run: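 Tropical 5D wild-type zebrafish embryos statically exposed in 0.64% DMSO at 28C until 120 hpf; 5uM trimethyltin chloride as positive control. Otic vesicle malformation scored present/absent by brightfield; dead embryos not scored; gain fitted versus DMSO.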

[4] = Tanguay_ZF_120hpf_PE_legacy: (Legacy) Oregon State University Tanguay Lab 120 Hour Post-fertilization zebrafish Assay for Pericardial Edema (AID 2283640);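 on AC50: potency for increased incidence of pericardial edema versus DMSO baseline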
How it was run: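 Zebrafish larvae are exposed from early development to 120 hpf at 28C, with 0.64% DMSO final. Each surviving larva receives a yes/no pericardial edema call by brightfield imaging, analysed relative to the DMSO baseline.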

[5] = Tanguay_ZF_120hpf_BRAI_legacy: (Legacy) Oregon State University Tanguay Lab 120 Hour Post-fertilization zebrafish Assay for Brain Malformation (AID 2283641)
How it was run: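 Static exposure of staged wild-type embryos until 120 hpf, kept at 28C with light excluded and final DMSO of 0.64% (vol/vol). Presence or absence of brain malformation was noted under brightfield; mortality precluded scoring.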

[6] = Tanguay_ZF_120hpf_SOMI_legacy: (Legacy) Oregon State University Tanguay Lab 120 Hour Post-fertilization zebrafish Assay for Somite Malformation (AID 2283647)
How it was run: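 Somitogenesis defects are recorded as binary calls in whole larvae at 120 hpf after continuous static chemical exposure starting at 6 hpf in dechorionated 5D embryos. DMSO serves as negative control and baseline.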

[7] = Tanguay_ZF_120hpf_CFIN_legacy: (Legacy) Oregon State University Tanguay Lab 120 Hour Post-fertilization zebrafish Assay for Caudal Fin Malformation (AID 2283649)
How it was run: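 Single dechorionated 5D wild-type embryos are dosed at 6 hpf (final DMSO 0.64%) and held statically at 28C. Caudal fin malformation is recorded as present or absent at 120 hpf under brightfield, excluding dead embryos.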

[8] = Tanguay_ZF_120hpf_PIG_legacy: (Legacy) Oregon State University Tanguay Lab 120 Hour Post-fertilization zebrafish Assay for Pigmentation Malformation (AID 2283650)
How it was run: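 Tropical 5D wild-type zebrafish embryos, dechorionated with pronase at 4 hpf, were exposed singly from 6 hpf to 120 hpf statically at 28C in sealed, dark plates with 0.64% DMSO; pigmentation scored present/absent by brightfield microscopy, fitted against DMSO.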

[9] = Tanguay_ZF_120hpf_CIRC_legacy: (Legacy) Oregon State University Tanguay Lab 120 Hour Post-fertilization zebrafish Assay for Circulatory Malformation (AID 2283651)
How it was run: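 Dechorionated wild-type 5D zebrafish embryos, one per well, statically exposed from 6 to 120 hpf at 28C with 0.64% DMSO; circulatory malformation scored present/absent by brightfield microscopy at 120 hpf, dead embryos excluded.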

[10] = Tanguay_ZF_120hpf_TRUN_legacy: (Legacy) Oregon State University Tanguay Lab 120 Hour Post-fertilization zebrafish Assay for Truncated Body (AID 2283655)
How it was run: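 Single dechorionated zebrafish embryos received test chemical from 6 hpf in 0.64% DMSO, kept at 28C. At 120 hpf, brightfield inspection noted any truncated body.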

[11] = Tanguay_ZF_120hpf_NC_legacy: (Legacy) Oregon State University Tanguay Lab 120 Hour Post-fertilization zebrafish Assay for Notochord and Tail Malformation (AID 2283656)
How it was run: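 Dechorionated Tropical 5D wild-type zebrafish embryos, one per well from 6 hpf, statically exposed to 120 hpf at 28C in 0.64% DMSO final. Notochord distortion scored present/absent by brightfield; dead embryos excluded.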

[12] = read-out: ABC Transporter (ABCB1), ABCB1 (gene 5243); test: CLD_ABCB1_6hr: CellzDirect (CLD) Gene Expression Assay for ABC Transporter (ABCB1) at 6 hours (AID 2283659);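 further: hits raise ABCB1 transcript above the DMSO vehicle baseline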
How it was run: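 Primary human hepatocytes (two donor preparations) dosed daily for two days with chemicals at multiple concentrations, 0.2% DMSO vehicle; harvested 6 h post-dose. ABCB1 mRNA induction quantified by qNPA chemiluminescence; gain-of-signal fitted versus DMSO.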

[13] = read-out: xenobiotic metabolism (CYP1A1), CYP1A1 (gene 1543); test: CLD_CYP1A1_6hr: CellzDirect (CLD) Gene Expression Assay for xenobiotic metabolism (CYP1A1) at 6 hours (AID 2283661);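 on AC50: potency for transcript induction above DMSO vehicle baseline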
How it was run: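 Primary human hepatocytes from two donors, compound versus 0.2% DMSO vehicle. CYP1A1 mRNA measured 6 h after dosing by quantitative nuclease protection assay with chemiluminescent read-out; induction fitted relative to DMSO, cytotoxicity flagged by microscopy.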

[14] = read-out: kallikrein-3 (KLK3), KLK3 (gene 354); test: LTEA_HepaRG_KLK3: Life Technologies and Expression Analysis (LTEA) Assay for kallikrein-3 (KLK3) using HepaRG (AID 2283652; active means hit-call score of the fitted dose curve at least 0.9, where 1 is the maximum; inactive means score below 0.9); conditions: mRNA level, 48 h; actives raise or lower the signal
How it was run: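 Differentiated human HepaRG cells in serum-free induction medium exposed 48 h in duplicate, eight-point half-log series from 100 uM in 0.5% DMSO. KLK3 mRNA by qRT-PCR, normalised to ACTB, GAPDH, POLR2A; bidirectional fit versus DMSO.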

[15] = read-out: solute carrier (SLC22A6), SLC22A6 (gene 9356); test: LTEA_HepaRG_SLC22A6: Life Technologies and Expression Analysis (LTEA) Assay for solute carrier (SLC22A6) using HepaRG (AID 2283653; active means hit-call score of the fitted dose curve at least 0.9, where 1 is the maximum; inactive means score below 0.9); conditions: mRNA level, 48 h; actives raise or lower the signal
How it was run: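 Gene-expression endpoint in HepaRG hepatic cells: duplicate 8-point concentration-response, highest 100 uM, 48 h treatment in serum-free medium with 0.5% DMSO. SLC22A6 expression measured by qRT-PCR, normalised to ACTB/GAPDH/POLR2A.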

[16] = Tanguay_ZF_120hpf_SWIM_legacy: (Legacy) Oregon State University Tanguay Lab 120 Hour Post-fertilization zebrafish Assay for Swim Bladder Malformation (AID 2283654);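 further: swim bladder malformation in each larva scored yes or no under brightfield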
How it was run: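 Dechorionated Tropical 5D wild-type embryos, placed singly from 6 hpf, were statically exposed at 28C to 120 hpf with 0.64% DMSO final; swim bladder malformation was scored present/absent by brightfield microscopy, gain of signal relative to DMSO controls.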

[17] = read-out: solute carrier (SLC10A1), SLC10A1 (gene 6554); test: LTEA_HepaRG_SLC10A1: Life Technologies and Expression Analysis (LTEA) Assay for solute carrier (SLC10A1) using HepaRG (AID 2283657; active means hit-call score of the fitted dose curve at least 0.9, where 1 is the maximum; inactive means score below 0.9); conditions: mRNA level, 48 h; actives raise or lower the signal
How it was run: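 Differentiated HepaRG cells were plated 48 h, then exposed in serum-free induction medium for 48 h to 8 concentrations (top 100 uM, half-log steps, 0.5% DMSO). SLC10A1 mRNA was quantified by qRT-PCR normalized to ACTB, GAPDH, POLR2A; bidirectional fit versus DMSO.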

[18] = read-out: matrix metalloproteinase-1 (MMP1), MMP1 (gene 4312); test: LTEA_HepaRG_MMP1: Life Technologies and Expression Analysis (LTEA) Assay for matrix metalloproteinase-1 (MMP1) using HepaRG (AID 2283658; active means hit-call score of the fitted dose curve at least 0.9, where 1 is the maximum; inactive means score below 0.9); conditions: mRNA level, 48 h; actives raise or lower the signal
How it was run: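 In this screen, human liver HepaRG cultures receive each chemical in duplicate for 48 h (top 100 uM, 0.5% DMSO). MMP1 expression is then quantified by TaqMan qRT-PCR with ACTB/GAPDH/POLR2A normalization.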

[19] = read-out: Broad substrate specificity ATP-binding cassette transporter ABCG2 (Homo sapiens) (UniProt Q9UNQ0); test: CLD_ABCG2_6hr: CellzDirect (CLD) Gene Expression Assay for ABC Transporter (ABCG2) at 6 hours (AID 2283660)
How it was run: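 Primary human hepatocytes dosed daily with chemicals at multiple concentrations (0.2% DMSO vehicle), harvested 6 h after dosing. ABCG2 mRNA induction read by quantitative nuclease protection assay (qNPA) chemiluminescence; gain of signal fitted against DMSO baseline.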

[20] = Tanguay_ZF_120hpf_PFIN_legacy: (Legacy) Oregon State University Tanguay Lab 120 Hour Post-fertilization zebrafish Assay for Pectoral Fin Malformation (AID 2283648);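 further: each larva judged yes or no for fin defect by brightfield with dead larvae skipped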
How it was run: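 Tropical 5D wild-type embryos, dechorionated with pronase at 4 hpf, were placed singly in wells at 6 hpf and statically exposed until 120 hpf at 28C, sealed and dark, with 0.64% (vol/vol) final DMSO; pectoral fin malformation scored present/absent.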

Measured: AC50

Sequence of Broad substrate specificity ATP-binding cassette transporter ABCG2 (Homo sapiens) (Q9UNQ0 whole entry, looked up): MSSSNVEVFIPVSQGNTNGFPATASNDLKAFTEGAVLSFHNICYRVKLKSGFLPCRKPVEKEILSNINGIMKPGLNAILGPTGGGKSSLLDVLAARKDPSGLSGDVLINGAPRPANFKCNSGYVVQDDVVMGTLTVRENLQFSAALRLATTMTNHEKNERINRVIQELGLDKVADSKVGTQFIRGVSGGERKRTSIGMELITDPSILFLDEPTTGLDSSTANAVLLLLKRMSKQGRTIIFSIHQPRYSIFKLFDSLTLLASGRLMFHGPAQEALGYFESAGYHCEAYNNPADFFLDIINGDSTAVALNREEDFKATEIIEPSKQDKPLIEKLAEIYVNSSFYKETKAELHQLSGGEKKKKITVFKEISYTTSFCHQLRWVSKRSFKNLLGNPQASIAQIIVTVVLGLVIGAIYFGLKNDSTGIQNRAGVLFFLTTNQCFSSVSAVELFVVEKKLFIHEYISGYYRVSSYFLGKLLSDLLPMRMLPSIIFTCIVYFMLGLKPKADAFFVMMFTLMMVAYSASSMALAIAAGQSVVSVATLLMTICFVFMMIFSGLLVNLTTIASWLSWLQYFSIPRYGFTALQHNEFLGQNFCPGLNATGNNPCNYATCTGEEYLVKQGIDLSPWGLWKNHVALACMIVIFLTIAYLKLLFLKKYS

CCc1cnc(C2=NC(C)(C(C)C)C(=O)N2)c(C(=O)O)c1 (stereo not given)
not listed: [14] | [15] | [16] | [17] | [18] | [19] | [20]
inactive: all other assays above

CC(COc1ccc(Oc2ccccc2)cc1)Oc1ccccn1 (stereo not given)
active: [17] 27.9 µM
not listed: [9] | [12] | [13] | [20]
inactive: all other assays above

C#CCC1=C(C)C(OC(=O)C2C(C=C(C)C)C2(C)C)CC1=O (stereo not given)
not listed: [10] | [11] | [13] | [14] | [15] | [17] | [18]
inactive: all other assays above

CCOP(=S)(OCC)OC(Cl)C(Cl)(Cl)Cl (stereo not given)
inactive: [1] | [2] | [3] | [4] | [5] | [6] | [7] | [8] | [10] | [11] | [12]

Nc1c(Cl)cc([N+](=O)[O-])cc1Cl
active: [1] 31.1 µM | [2] 31.4 µM | [3] 36.4 µM | [4] 43.1 µM | [5] 46.3 µM | [20] 42.1 µM | [7] 39.1 µM | [8] 10.8 µM | [10] 34.7 µM
inactive: [6] | [9] | [16] | [11] | [19]

C[N+]1(C)CCCCC1
not listed: [13] | [14] | [15] | [17] | [18]
inactive: all other assays above

CSC1=N[C@@](C)(c2ccccc2)C(=O)N1Nc1ccccc1
active: [4] 2.63 µM | [13] 0.00477 µM
not listed: [14] | [15] | [17] | [18] | [19] | [20]
inactive: all other assays above

COc1ccc(C(=CC(=O)N2CCOCC2)c2ccc(Cl)cc2)cc1OC
inactive: [6] | [8] | [9] | [12] | [19]
active: [1] 35.4 µM | [2] 43.7 µM | [3] 42.6 µM | [4] 34.2 µM | [5] 40.9 µM | [7] 37.3 µM | [16] 63.3 µM | [10] 51.4 µM

CC(C)[C@H](C(=O)O[C@H](C#N)c1cccc(Oc2ccccc2)c1)c1ccc(Cl)cc1
active: [1] 2.25 µM | [2] 5.13 µM | [4] 5.21 µM | [5] 4.07 µM | [6] 1.15 µM | [20] 1.17 µM | [16] 4.25 µM
not listed: [13] | [14] | [15] | [17] | [18]
inactive: all other assays above

COP(=O)(NC(C)=O)SC (stereo not given)
not listed: [11] | [13] | [14] | [15] | [17] | [18] | [20]
inactive: all other assays above

CSc1nc(NC(C)C)nc(NC(C)C)n1
active: [17] 61.6 µM
not listed: [10] | [13] | [14] | [20]
inactive: all other assays above

C[Si](Cn1cncn1)(c1ccc(F)cc1)c1ccc(F)cc1
active: [1] 12 µM | [2] 13.4 µM | [3] 12.7 µM | [4] 9.78 µM | [5] 47 µM | [6] 47.7 µM | [20] 20.9 µM | [7] 36 µM | [10] 11 µM
inactive: [8] | [9] | [16] | [12] | [19]

CSc1nnc(C(C)(C)C)c(=O)n1N
not listed: [8] | [13] | [14] | [15] | [17] | [18]
inactive: all other assays above

COP(=O)(OC)SCn1c(=O)oc2cc(Cl)cnc21
active: [1] 47.5 µM | [2] 15.9 µM | [4] 11.2 µM
not listed: [12] | [13] | [14] | [15] | [17] | [18] | [20]
inactive: all other assays above

CCC(=O)Nc1ccc(Cl)c(Cl)c1
not listed: [13] | [14] | [15] | [17] | [18] | [19] | [20]
inactive: all other assays above

CCOP(=O)(OCC)Oc1cc(C)nc(C(C)C)n1
not listed: [13] | [14] | [15] | [17] | [18] | [20]
inactive: all other assays above

CNC(=O)ON=C(SC)C(=O)N(C)C
not listed: [9] | [13] | [14] | [15] | [17] | [18]
inactive: all other assays above
